Test results taken from PubChem BioAssay AID1159580 (chemical genetic matrix, 2015).
Among all 5,500 compounds or so, about 2,000 (36%) were called active. Another 18% or so got no clear call; they are omitted. Cut-off read from the data, not from the text of the source: active = normalized growth mostly below about 0.91 (no sharp cut-off); inconclusive = no clear call, values can overlap the other calls; inactive = mostly above about 0.92. This is one part of the list.

Test: chemical genetic growth profiling, strain panel (AID 1159580);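 note: tested at 20 µM; growth read once vehicle control cultures reached saturation at 30 °C; 1 = growth at the plate median or of vehicle wells; lower values mean less growth of the strain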
Details: S. cerevisiae deletion strains, growth OD

Measured: normalized growth

COc1cc(-c2coc3cc(O)c(OC)c(O)c3c2=O)cc(O)c1OC
inactive: locus YHR030C, strain SLT2, active compounds read low 1.02 | locus YHR079C, strain IRE1, active compounds read low 1.03 | locus YJL095W, strain BCK1, active compounds read low 1.02 | locus YJR066W, strain TOR1, active compounds read low 0.969 | locus YLR113W, strain HOG1, active compounds read low 1.02 | locus YNL183C, strain NPR1, active compounds read low 1 | locus YOR231W, strain MKK1, active compounds read low 1.03 | locus YPL256C, strain CLN2, active compounds read low 1.07
